Inconclusive results are not listed. Entries that show only a call come without a potency. Activity calls are given as the source filed them. The call rests on the fitted dose curve; in most records, active means well fitted activation curve with a large enough effect; inconclusive means small, poorly fitted or top-dose-only effect; inactive means flat fitted curve, though single readings scatter.
Potency means the concentration at half of the fitted maximal effect.

This assay is described as follows: Validation screen for small molecules that induce DNA re-replication in SW480 colon adenocarcinoma cells (AID 504364). The following applies: DNA re-replication phenotype (high-content imaging); series mostly up to 46.1 µM. An excerpt:
H Molecular Libraries Probe Production Network [MLPCN]
NIH Chemical Genomics Center [NCGC]
Assay Provider: Melvin DePamphilis, NICHD, NIH
Eukaryotic cells normally restrict genome duplication to once per cell division. When this process is aberrant, DNA re-replication occurs when cells reinitiate DNA replication before the first round of replication is complete. DNA re-replication induces the DNA damage response, arrests cell proliferation, and triggers apoptosis. The cell cycle components cyclin A, Cdt-1, Cdc6 and geminin are critical regulators of this process and their misregulation results in DNA re-replication in normal and cancer cells. To identify compounds that induce re-replication in normal cells, an image-based assay was used to measure DNA content of nuclei, as detected by the fluorescent DNA binding dye, Hoechst. Cell nuclei were imaged by a fluorescence scanning plate imager and compounds that induce DNA re-replication were identified by the increase of nuclei with elevated fluorescence intensity.#
For screening, 250 cells in 5 uL/well were dispensed into black clear 1536-well plates (Aurora) using a solenoid-based dispenser. Following transfer of 23 nL compound or DMSO vehicle by a pin tool, the plates were incubated 48 hr at 37 C and 5% CO2. After addition of 1 uL/well Hoescht stain, the plates were incubated 40 min at 37 C, 5% CO2 and total intensity of fluorescent objects (nuclei) were enumerated by an Acumen Explorer Ex3 (TTP LabTech) fluorescence scanning plate imager (405 nm excitation, 500-530 nm emission).
Keywords: NIH Roadmap, MLPCN, MLI, MLSMR, qHTS, NCGC, DNA replication, cancer
On to `O=c1[nH]c2ccccc2n1C1CCN(CCCC(c2ccc(F)cc2)c2ccc(F)cc2)CC1`, for which the Potency result was “inactive”. As to `NCC(O)c1ccc(O)cc1` (centres undefined), the Potency entry was “inactive”.

With `Cc1ccc(S(=O)(=O)N[C@@H](CCCCN)C(=O)CCl)cc1`, the Potency entry was “inactive”.

On to `CCC1(C2=NCCN2)Cc2ccccc2O1` (centres undefined), for which the Potency result was “inactive”. Consider `c1ccc(C2CC2)c(OCC2=NCCN2)c1`, for which the Potency result was “inactive”.

With `CCn1cc(C(=O)O)c(=O)c2ccc(C)nc21`, the Potency entry is “inactive”. Consider `CNCC(O)c1ccc(O)cc1` (centres undefined), for which the Potency result is “inactive”.

As for `COc1cc2c(c(OC)c1OC)-c1ccc(OC)c(=O)cc1[C@@H](NC(C)=O)CC2`, the Potency is 58 nM (active). The entry for `CC[N+](CC)(CC)CC` is “inactive”; for `NN=C(N)N` it is “inactive”; for `COc1ccccc1N1CCNCC1` it is “inactive”. For the compound `Nc1ccncc1`, the Potency entry was “inactive”.

In the case of `CCCC(C)(COC(N)=O)COC(=O)NC(C)C` (centres undefined), the Potency entry is “inactive”. Regarding `NCC(CC(=O)O)c1ccc(Cl)cc1` (centres undefined), the Potency entry was “inactive”. The entry for `Cc1ncc(CNC(=O)N(CCCl)N=O)c(N)n1` is “inactive”. The entry for `N#CC(C#N)=Cc1ccc(O)c(O)c1` is “inactive”. Take `COC[C@H]1OC(=O)c2coc3c2[C@@]1(C)C1=C(C3=O)C2CCC(=O)[C@@]2(C)C[C@H]1OC(C)=O` (some centres undefined): the Potency entry was “inactive”. Then `CC(CCc1ccccc1)NC(C)C(O)c1ccc(O)cc1` (centres undefined), with “inactive”. The entry for `c1ccc2c(c1)OCC(C1=NCCN1)O2` (centres undefined) is “inactive”; for `Clc1cccc(N2CCNCC2)c1` it is “inactive”.

In the case of `NCC1(CC(=O)O)CCCCC1`, the Potency result is “inactive”. Then `C=C(C)[C@H]1Cc2c(ccc3c2O[C@@H]2COc4cc(OC)c(OC)cc4[C@@H]2C3=O)O1`, with 920 nM (active). The entry for `O=c1[nH]c2ccccc2n1CCCN1CCC(n2c(=O)[nH]c3cc(Cl)ccc32)CC1` is “inactive”; for `Cc1cccc(C)c1NC1=NCCCS1` it is “inactive”. Turning to `COc1ccc(Cc2nccc3cc(OC)c(OC)cc23)cc1OC`, the Potency entry is “inactive”. Then `CCCN1CCC[C@@H]2Cc3nc(N)ncc3C[C@H]21`, with “inactive”; and `CC(=O)[C@H]1CC[C@H]2[C@@H]3CC[C@H]4C[C@H](O)CC[C@]4(C)[C@H]3C(=O)C[C@]12C`, with “inactive”; and `O=C1NCN(c2ccccc2)C12CCN(CC1COc3ccccc3O1)CC2` (centres undefined), with “inactive”. Turning to `C[C@@H]1O[C@@H](O[C@H]2C[C@@H](O)[C@]3(CO)[C@H]4[C@H](O)C[C@]5(C)[C@@H](C6=CC(=O)OC6)CC[C@]5(O)[C@@H]4CC[C@]3(O)C2)[C@H](O)[C@H](O)[C@H]1O`, the Potency result is “inactive”.

These data come from PubChem BioAssay (NCATS).
